In PubChem BioAssay AID504652 (National Center for Advancing Translational Sciences (NCATS), 2011):
Screen size: about 360,000 compounds; about 11,000 (3.1%) were called active. This is one part of a sample in which actives are shown more often than they occur. A number with no mark means an inactive call. No stated cut-off is given here; in the data, active means activity change below about -30%; inactive means the rest.

The compounds below were run against D(1A) dopamine receptor (Homo sapiens) (UniProt P21728) (assay: Antagonist of Human D 1 Dopamine Receptor: qHTS). Details: HEK293 TREx D1 cells, calcium flux, dopamine EC80; at 10 µM; stronger effect = lower value.
Sequence of D(1A) dopamine receptor (Homo sapiens) (P21728 whole entry, looked up): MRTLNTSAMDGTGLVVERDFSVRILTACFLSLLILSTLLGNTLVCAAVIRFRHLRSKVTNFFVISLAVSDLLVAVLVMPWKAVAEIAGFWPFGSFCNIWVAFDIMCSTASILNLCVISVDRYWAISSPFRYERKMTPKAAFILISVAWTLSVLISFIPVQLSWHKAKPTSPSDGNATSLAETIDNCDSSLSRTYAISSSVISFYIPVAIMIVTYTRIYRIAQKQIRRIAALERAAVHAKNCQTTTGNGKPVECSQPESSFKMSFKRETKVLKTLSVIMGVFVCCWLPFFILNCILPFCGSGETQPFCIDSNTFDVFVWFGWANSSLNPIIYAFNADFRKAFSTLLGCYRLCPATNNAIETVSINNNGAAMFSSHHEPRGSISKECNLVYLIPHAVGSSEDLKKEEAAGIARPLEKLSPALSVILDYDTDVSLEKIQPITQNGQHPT
Excerpt: Dopamine receptors (DARs) are involved in the etiology and/or therapy of a number of neuropsychiatric and endocrine disorders. For instance, all receptor-based antiparkinsonian drugs work via stimulating the […] DAR subtype whereas all FDA-approved antipsychotic agents are antagonists of this receptor. […] There are three different types of allosteric modulators that we are seeking, two of which will stimulate or augment receptor signaling, allosteric agonists and potentiators, while the third, allosteric antagonists, will attenuate receptor signaling. The present primary screening assay measures compound antagonism after an EC80 addition of dopamine by tracking calcium flux in a […], inducible Hek293 Trex D1 cell line. NIH Chemical Genomics Center [NCGC] NIH Molecular Libraries Probe Centers Network [MLPCN] MLPCN Grant: NS064831-01 Assay Submitter (PI): David Sibley
Freshly passaged cells are plated in 1536 well black, clear bottom plates at a density of 4000 cells/well in 3 ul of complete media containing 1x tetracycline inducer. After an overnight incubation at 30 C in 5% CO2, cells are loaded with 2 ul of the no wash Calcium Assay Kit (ABD Bioquest) and incubated at room temperature for 30 to 90 minutes. Agonist read: A 10 cycle (1 second/cycle) baseline measurement is taken and then the FDSS online 1536 pintool delivers 23 nl of compound library (as well as dopamine controls) to the plate. The plate is measured for kinetically at 1 cycle/sec for 180 seconds. Following the 180 second read, 1 ul of an EC80 (negative modulation assay) is delivered by an onboard pipette head. Measurements are taken kinetically for an additional 180 seconds.
On the % scale 0 is the no-effect control and ±100 the full control effect.

SMILES | activity change, negative = inhibition
CC(C)(C)NCCCOc1ccc(Cl)cc1C(C)(C)C | -4.49%
COc1ccccc1/C=C/c1nc(C#N)c(NC(C)c2ccccc2)o1 (centres undefined) | 4.56%
CCOc1ccc(S(=O)(=O)c2cn(Cc3ccc(OC)cc3)c3ccc(F)cc3c2=O)cc1 | -3.59%
COc1ccc(CN2CCCC(N3CCc4ccccc4C3)C2)c(O)c1 (centres undefined) | -0.568%
COc1ccc(NS(=O)(=O)c2ccc(NC(=O)c3ccc(N(C)S(C)(=O)=O)cc3)cc2)cc1 | 3.18%
CC(=O)Nc1ccc(/C=N/Nc2ccc(C(=O)c3c(C)cc4ccccn34)cc2[N+](=O)[O-])cc1 | -18.5%
COc1ccc(OC)c(NC(=O)CSc2nc3ccccc3nc2N2CCCCC2)c1 | -1.47%
CC(=O)c1ccc(N2CCN(C(=O)CCc3ccccc3)CC2)cc1 | 3.26%
CC(C)c1ccc(NC(=O)Cn2c3ncccc3c(=O)n2-c2ccccc2)cc1 | -16.2%
CCc1ccccc1NC(=O)Cn1c(=O)n(-c2cccc(C)c2)c(=O)c2c1c1cc(OC)ccc1n2C | -1.63%
COc1ccc(OCC(O)CN(C)C(=O)C(C)Oc2ccccc2)cc1 (centres undefined) | -13.9%
Cc1ccc(-n2c(=O)c3cccnc3n2CC(=O)NCc2ccc(F)cc2)cc1C | 4.39%
Cn1c(Cn2nnc3ccccc32)nnc1SCC(=O)c1ccccc1F | -30.4% (active)
Cc1ccc2oc3c(c(=O)c2c1)C(c1ccc(O)cc1)N(Cc1ccc2c(c1)OCO2)C3=O (centres undefined) | 0.447%
COc1ccc(S(=O)(=O)c2c(Nc3cccc(Cl)c3)sc(C(=O)c3ccccc3)c2N)cc1 | -73.9% (active)
CSCCC(NC(=O)c1ccccc1)C(=O)N1CCCCCCC1 (centres undefined) | -32.7% (active)
Cc1cccc(NC(=O)c2ccc(F)c(S(=O)(=O)N(C)C3CCCCC3)c2)c1 | 4.16%
CCC(=O)NC(NCC1CCCO1)C(Cl)(Cl)Cl (centres undefined) | -13.3%
Cc1ccc(CNC(=O)CSC2=Nc3ccccc3C3=NC(C)C(=O)N23)cc1 (centres undefined) | -1.57%
CCOC(=O)c1ccc(NC(=O)Cn2c(=O)cc(C)c3c(C)nn(-c4cccc(F)c4)c32)cc1 | -13.3%

SMILES | activity change, negative = inhibition
COc1ccc(SCc2cc(=O)c3ccc(C)c(C)c3[nH]2)cc1 | 7.95%
Cc1cc(C(=O)N/N=C/c2ccc(O)c([N+](=O)[O-])c2)c(C)n1-c1ccc(F)cc1 | -30% (active)
CCCOc1ccc(NC(=O)CC2C(=O)N(c3ccccc3)C(=O)N2Cc2ccco2)cc1 (centres undefined) | -3.01%
COc1ccc(OC)c(-n2nnc3c(sc4nc(C)c(Br)c(C)c43)c2=O)c1 | -6.84%
O=C(CCSCc1ccccc1F)N1CCN(c2ccc(Cl)cc2)CC1 | -33.3% (active)
COc1cc(OC)cc(-c2nc3nc(C)c(CCC(=O)Nc4ccc(C)cc4)c(C)n3n2)c1 | -10.7%
COc1cccc(CNCCc2c[nH]c3ccccc23)c1OCc1ccccc1F | -35.2% (active)
CCOc1ccccc1CNC(=O)c1ccc(-n2c(C)cc3c2CCC(C)C3)cc1 (centres undefined) | 6.61%
CCOc1cc(C)c(Cl)cc1S(=O)(=O)n1nnc2ccccc21 | -41.9% (active)
COc1cccc(NC(=O)CN(C)C(C)C(=O)Nc2ccc(C#N)cc2)c1 (centres undefined) | -40.7% (active)
COc1ccc(C(=O)NC2CC2)cc1OC1CCN(Cc2cnn(C)c2)CC1 | -6.25%
COc1ccc(NC(C(=O)Nc2cccc(C(C)=O)c2)c2ccccc2)cc1 (centres undefined) | 0.474%
Cc1ccc(S(=O)(=O)c2c(N)n(C)c3nc4ccccc4nc23)cc1 | -3.59%
CC(=O)NNC1=Nc2ccccc2N(C)C(C)C1 (centres undefined) | 3.33%
Cc1ccccc1CSCCNC(=O)C1CCN(S(=O)(=O)Cc2ccccc2)CC1 | -13.9%
COC(=O)CSc1nnc(NC(=O)CCc2ccccc2)s1 | 5.96%
CCOC(=O)c1scc(-c2ccc(C)cc2)c1S(=O)(=O)Nc1cc(C)ccc1C | -6.21%
CCS(=O)(=O)n1nc(-c2ccc(OC)cc2)nc1SC | -19.3%
CN(C)c1ccc(/C=C/C(=O)c2ccc(O)cc2)cc1[N+](=O)[O-] | -31.2% (active)
COc1ccccc1NC(=O)CSc1oc(-c2ccco2)nc1S(=O)(=O)c1ccc(Br)cc1 | -50.6% (active)

SMILES | activity change, negative = inhibition
COCCCn1c(Cc2csc(Nc3cccc(Cl)c3)n2)nnc1SCC(=O)OC1CCCCC1 | 12.9%
Cn1c(=O)c2c(SCC(=O)N3CCc4ccccc43)nc(-c3ccc(Cl)cc3)nc2n(C)c1=O | -4.79%
COc1ccc(OCC(=O)OCCN(C)C)cc1 | -9.23%
Cn1cc(C(=O)c2ccc(Cl)cc2Cl)cc1C(=O)NN | -37.3% (active)
Cc1ccsc1C1C(C#N)=C(N)OC2=C1C(=O)CC(C)(C)C2 (centres undefined) | -36.3% (active)
COc1ccc(/C=C/c2nc(C#N)c(NCc3ccc(F)cc3)o2)cc1OC | -16%
O=C(Nc1ccc(S(=O)(=O)N2CCC(c3nc4ccccc4s3)CC2)cc1)c1ccccc1F | 11%
Cc1ccc(-c2cc(C(=O)NCc3cn(C)nc3C)c3cc(Br)ccc3n2)cc1 | -1.17%
CCOc1cc(NC(=S)NCCCN(C)C)c(OCC)cc1NC(=O)C1CC1 | -3.38%
CCCc1nn2c(=O)cc(COC(=O)c3ccc(NC(=O)C(C)Oc4ccccc4)cc3)nc2s1 (centres undefined) | 3.83%
CCCCn1cc(S(=O)(=O)c2ccc(OCC)cc2)c(=O)c2cc(OC)c(OC)cc21 | 4.22%
O=C(CSc1ccccc1)Nc1ccc(C(=O)Nc2cccc(O)c2)cc1 | -29.1%
CN(C)c1ccc(-n2cccc2/C=N/n2cnnc2)cc1 | 10%
CCOC(=O)c1c(C)[nH]c(C)c1S(=O)(=O)N1CCCC(C(=O)NCc2ccccc2Cl)C1 (centres undefined) | -3.63%
Cc1cccc(OCC(=O)N(Cc2ccc(C(C)C)cc2)Cc2ccco2)c1C | -14.7%
Cc1nn2c(=O)cc(COC(=O)c3ccccc3NC(=O)COc3ccccc3C)nc2s1 | -3.25%
COc1cc(NC(=O)CCS(=O)(=O)c2ccc3c(c2)oc(=O)n3C)cc(OC)c1 | -5.28%
CCc1ccc(-c2nn(-c3ccccc3)cc2CSC(=N)N)cc1 | 46%
CCOC(=O)c1cc(NC(=O)c2ccc(F)cc2)c(=O)n2c1oc1ccccc12 | 0.884%
